Values without a mark were called inactive. Activity calls are given as the source filed them.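 Rule for the calls: active = compound whose remaining NAD level is above about 45 nM (limit read from the data); inactive = the rest.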 Positions of bridges follow the written chain, without caps; N, C: chain ends. Non-standard residues stand in square brackets, D forms with d. Residues, ends and D or L forms follow the SMILES beside them. ξ: configuration not given here. *: point of attachment. Heptanoyl(5-Me) = CCC(C)CCCC(=O)*; ξThr(3R) = C[C@@H](O)C(N)C(=O)O; dDab = NCC[C@@H](N)C(=O)O; Dab = NCC[C@H](N)C(=O)O
Target: NAD(+) hydrolase SARM1 (Homo sapiens) (UniProt Q6SZW1)
Sequence (Q6SZW1 whole entry, looked up): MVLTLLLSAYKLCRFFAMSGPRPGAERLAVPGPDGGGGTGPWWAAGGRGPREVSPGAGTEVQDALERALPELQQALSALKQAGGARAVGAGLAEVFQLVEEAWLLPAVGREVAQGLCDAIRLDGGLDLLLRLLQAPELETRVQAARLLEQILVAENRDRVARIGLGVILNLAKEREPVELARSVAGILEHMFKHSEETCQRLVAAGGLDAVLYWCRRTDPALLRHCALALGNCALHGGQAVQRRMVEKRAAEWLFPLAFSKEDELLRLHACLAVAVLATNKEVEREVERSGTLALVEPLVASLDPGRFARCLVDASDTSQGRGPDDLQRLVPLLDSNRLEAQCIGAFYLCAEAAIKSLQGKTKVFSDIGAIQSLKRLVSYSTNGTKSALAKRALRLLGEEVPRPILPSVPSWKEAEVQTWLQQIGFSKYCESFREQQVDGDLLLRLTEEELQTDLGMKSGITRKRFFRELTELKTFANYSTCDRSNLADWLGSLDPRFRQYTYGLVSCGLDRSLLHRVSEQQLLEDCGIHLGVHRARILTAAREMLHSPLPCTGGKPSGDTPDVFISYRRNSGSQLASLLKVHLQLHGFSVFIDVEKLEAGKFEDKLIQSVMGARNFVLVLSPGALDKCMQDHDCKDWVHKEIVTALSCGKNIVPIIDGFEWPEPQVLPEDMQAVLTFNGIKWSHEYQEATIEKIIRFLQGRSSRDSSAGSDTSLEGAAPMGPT
Experiment: SARM1 TIR NADase inhibitors, cell lysate, NAD-Glo luminescence (AID 1508614);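 note: higher remaining NAD means stronger inhibition of SARM1 NADase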
Conditions: SAM-TIR HEK293T lysate NADase, at 1 µM, hits give high values

SMILES	remaining NAD
CC(=O)c1ccc2c(c1)N(CCCN1CCN(CCO)CC1)c1ccccc1S2	10 nM
CCC(=O)Oc1ccc2c(c1)CC[C@@H]1[C@@H]2CC[C@]2(C)[C@@H](OC(=O)CC)CC[C@@H]12	10 nM
Cc1ccc2c(Br)cc(Br)c(OC(=O)c3ccccc3)c2n1	10 nM
O=C(O)[C@H](O)[C@@H](O)[C@H](O)[C@H](O)CO	10 nM
CO[C@H]1C[C@H](O[C@H]2[C@H](C)O[C@@H](O[C@@H]3/C(C)=C/C[C@@H]4C[C@@H](C[C@]5(C=C[C@H](C)[C@@H](C6CCCCC6)O5)O4)OC(=O)[C@@H]4C=C(C)[C@@H](O)[C@H]5OC/C(=C\C=C\[C@@H]3C)[C@]54O)C[C@@H]2OC)O[C@@H](C)[C@@H]1O	10 nM
COc1cc(/C=C/C(=O)N2CCCCCCC2)cc(OC)c1OC	10 nM
C[C@]12CC[C@@H]3c4ccc(O)cc4CC[C@H]3[C@@H]1C[C@H](O)[C@@H]2O	48 nM (active)
Cc1cc2nc3c(=O)[nH]c(=O)nc-3n(C[C@H](O)[C@H](O)[C@H](O)COP(=O)(O)O)c2cc1C	10 nM
CC/C=C\C/C=C\C/C=C\C/C=C\C/C=C\C/C=C\CCC(=O)OCC (tested in a mixture with another compound)	10 nM
CO/N=C(\C(=O)N[C@@H]1C(=O)N2C(C(=O)O)=C(CSc3nnnn3C)CS[C@H]12)c1csc(N)n1	10 nM
NC(=O)[C@@H]1CCCN1C(=O)[C@H](Cc1cnc[nH]1)NC(=O)[C@@H]1CCC(=O)N1	10 nM
CCC(C)CCCC(=O)N[C@@H](CCN)C(=O)N[C@H](C(=O)N[C@@H](CCN)C(=O)N[C@H]1CCNC(=O)C([C@@H](C)O)NC(=O)[C@@H](CCN)NC(=O)[C@H](CCN)NC(=O)[C@@H](CC(C)C)NC(=O)[C@@H](CC(C)C)NC(=O)[C@H](CCN)NC1=O)[C@@H](C)O (stereo partly drawn) ({Heptanoyl(5-Me)}-[Dab]T[Dab][Dab][Dab][dL][dL][Dab][dDab][ξThr(3R)]; lactam 4-C)	10 nM
Nc1ncnc(Nc2ccc(Cl)cc2)n1	10 nM
C[C@H]1C[C@@H]2[C@H]([C@@H](O)C[C@@]3(C)[C@H]2CC[C@]3(O)C(=O)COC(=O)CCC(=O)O)[C@@]2(C)C=CC(=O)C=C12	10 nM
CCCCCCCCCCCCCCCC(=O)OC[C@H](O)[C@H]1OC(=O)C(O)=C1O	10 nM
CCCCCCCCCC[N+](C)(C)Cc1ccccc1	10 nM
CCCCCCCCCC(=O)N[C@@H](Cc1c[nH]c2ccccc12)C(=O)N[C@@H](CC(N)=O)C(=O)N[C@@H](CC(=O)O)C(=O)N[C@@H]1C(=O)NCC(=O)N[C@@H](CCCN)C(=O)N[C@@H](CC(=O)O)C(=O)N[C@H](C)C(=O)N[C@@H](CC(=O)O)C(=O)NCC(=O)N[C@H](CO)C(=O)N[C@@H]([C@H](C)CC(=O)O)C(=O)N[C@@H](CC(=O)c2ccccc2N)C(=O)O[C@@H]1C	10 nM
CCC(=O)OCC(=O)[C@@]1(OC(=O)CC)[C@H](C)C[C@H]2[C@H]3[C@H]([C@@H](O)C[C@@]21C)[C@@]1(C)C=CC(=O)C=C1C[C@H]3Cl	10 nM
CN(N=O)C(=O)N[C@@H](C=O)[C@@H](O)[C@H](O)[C@H](O)CO	10 nM
O=C(O[C@H]1CN2CCC1CC2)N1CCc2ccccc2[C@@H]1c1ccccc1	10 nM

SMILES	remaining NAD
Oc1ccc(Cl)c2c1CCC2	10 nM
CCCCCCOC(=O)/N=C(\N)c1ccc(NCc2nc3cc(C(=O)N(CCC(=O)OCC)c4ccccn4)ccc3n2C)cc1	10 nM
C=C(C)[C@H]1CC=C(C)CC1	10 nM
CCOC(=S)SSC(=S)OCC	10 nM
CCCCCCCCCC(=O)N[C@H]1[C@H](Oc2c3cc4cc2Oc2ccc(cc2Cl)[C@@H](O[C@@H]2O[C@H](CO)[C@@H](O)[C@H](O)[C@H]2NC(C)=O)[C@@H]2NC(=O)[C@H](NC(=O)[C@@H]4NC(=O)[C@H]4NC(=O)[C@@H](Cc5ccc(c(Cl)c5)O3)NC(=O)[C@@H](N)c3ccc(O)c(c3)Oc3cc(O)cc4c3)c3ccc(O)c(c3)-c3c(OC4O[C@H](CO)[C@@H](O)[C@H](O)[C@@H]4O)cc(O)cc3[C@@H](C(=O)O)NC2=O)O[C@H](CO)[C@@H](O)[C@@H]1O (stereo not given in full)	10 nM
C/C=C(\C)C(=O)OC1[C@H](OC(C)=O)C2(CO)C(CC1(C)C)C1=CCC3C4(C)CCC(O[C@@H]5O[C@H](C(=O)O)[C@@H](O[C@@H]6O[C@H](CO)[C@@H](O)[C@H](O)[C@H]6O)[C@H](O)[C@H]5O[C@H]5O[C@H](CO)[C@@H](O)[C@H](O)[C@H]5O)[C@](C)(CO)C4CCC3(C)[C@]1(C)C[C@H]2O (stereo not given in full)	10 nM
CC(=O)O[C@@H]1C[C@@H]2CC[C@@]1(C)C2(C)C	10 nM
C#C[C@]1(OC(C)=O)CC[C@H]2[C@@H]3CCC4=C/C(=N\O)CC[C@@H]4[C@H]3CC[C@@]21CC	10 nM
CC(C)CC(NC(=O)C(C)NC(=O)CNC(=O)C(NC=O)C(C)C)C(=O)NC(C)C(=O)NC(C(=O)NC(C(=O)NC(C(=O)NC(Cc1c[nH]c2ccccc12)C(=O)NC(CC(C)C)C(=O)NC(Cc1c[nH]c2ccccc12)C(=O)NC(CC(C)C)C(=O)NC(Cc1c[nH]c2ccccc12)C(=O)NC(CC(C)C)C(=O)NC(Cc1c[nH]c2ccccc12)C(=O)NCCO)C(C)C)C(C)C)C(C)C (stereo not given)	10 nM
CC1/C=C/C=C/C=C/C=C/C=C/C=C/C=C/C(OC2O[C@H](C)[C@@H](O)[C@H](N)[C@@H]2O)CC(O)C(C(=O)O)C(O)CC(=O)CC(O)CC(O)CC(O)CC(=O)CCCC(=O)CC(=O)OC1C(C)CC(C)C(O)CC(=O)c1ccc(N)cc1 (stereo not given in full)	10 nM
CC1(C)C2CCC1(CS(=O)(=O)O)C(=O)C2=Cc1ccc(C=C2C(=O)C3(CS(=O)(=O)O)CCC2C3(C)C)cc1	10 nM
S=C1SCN(Cc2ccccc2)CN1Cc1ccccc1	10 nM
Nc1ccc(S(=O)(=O)[O-])cc1.Nc1ccc(S(=O)(=O)[O-])cc1.O.O.O.O.[Zn+2]	10 nM
CC(=O)N1CCN(c2ccc(OC[C@@H]3CO[C@@](Cn4ccnc4)(c4ccc(Cl)cc4Cl)O3)cc2)CC1	10 nM
C[C@H]1C[C@H]2[C@@H]3CCC4=CC(=O)C=C[C@]4(C)[C@@]3(F)[C@@H](O)C[C@]2(C)[C@@]1(O)C(=O)COP(=O)(O)O	10 nM
COc1ccc2nc([S@@](=O)Cc3ncc(C)c(OC)c3C)[nH]c2c1	10 nM
CC(=O)[C@H]1CC[C@H]2[C@@H]3CC=C4C[C@@H](OC(=O)CCC(=O)O)CC[C@]4(C)[C@H]3CC[C@]12C	10 nM
CO[C@H]1C[C@H](O[C@@H]2/C(C)=C\C[C@@H]3C[C@@H](C[C@]4(C=C[C@H](C)[C@@H](C(C)C)O4)O3)OC(=O)[C@@H]3C=C(C)[C@@H](O)[C@H]4OC/C(=C/C=C\[C@@H]2C)[C@]43O)O[C@@H](C)[C@H]1O[C@H]1C[C@@H](OC)[C@H](NC(C)=O)[C@H](C)O1	10 nM
O=C(NCc1ccccc1)OCCO	10 nM
OC[C@H]1O[C@@H](O[C@H]2[C@H](O)[C@@H](O)[C@@H](O)O[C@@H]2CO)[C@H](O)[C@@H](O)[C@H]1O	10 nM

Reference: PubChem BioAssay
